Assay outcomes as filed in PubChem BioAssay.
Sampled rows, rich in hits. Any-hit rate of the full collection: about 9%.
PLK1 PBD block: qHTS for Inhibitors of PLK1-PDB (polo-like kinase 1 - polo-box domain): Primary Screen. Serine/threonine-protein kinase PLK1 (Homo sapiens), P53350. Plk1 PBD binding of FITC phosphopeptide, fluorescence polarization. Potency, µM, most hits filed as inhibitors. 360,000 tested, 2.8% active; note: series mostly up to about 57 µM; nearly all actives have a fitted effect of over 65% in size
12-LOX inh: Primary qHTS assay for inhibitors of human arachidonate 12S-lipoxygenase (ALOX12): Round 2 | Polyunsaturated fatty acid lipoxygenase ALOX12 (Homo sapiens), P18054 | purified 12hLO, xylenol orange hydroperoxide absorbance | Potency, µM (highest dose often 108 µM), hits mostly inhibitors | 580,000 tested, 1.1% active | AID 1671190, 2021
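Purified human 12hLO at 150 nM in 25 mM Hepes, 0.01% Triton X-100, pH 7.0, preincubated 15 min at room temperature with compound. Reaction started with 40 uM arachidonic acid, 30 min at room temperature. Hydroperoxide measured by Fe-xylenol orange, 573/405 nm absorbance ratio.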
BAZ2B block: qHTS Assay for Inhibitors of BAZ2B | Bromodomain adjacent to zinc finger domain protein 2B (Homo sapiens), Q9UIF8 | AlphaScreen BAZ2B-H3K14Ac peptide displacement | Potency, µM (doses to about 114 µM), most hits filed as inhibitors | 360,000 tested, 4.4% active | AID 504333, 2011; note: nearly all actives have a fitted effect of over 60% in size
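AlphaScreen luminescence quantifies BAZ2B engagement of H3K14Ac peptide; the protein and biotinylated peptide are both at 50 nM final, buffer PBS pH 7.4 with 0.01% Tween-20, all steps at room temperature.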
HP1b chromo inh: HTS for Inhibitors of HP1-beta Chromodomain Interactions with Methylated Histone Tails. Chromobox protein homolog 1 (Homo sapiens), P83916. AlphaScreen HP1-beta / biotin-H3K9me3 peptide binding. Potency, µM (doses to about 114 µM), most hits filed as inhibitors. 390,000 tested, 0.56% active; note: nearly all actives have a fitted effect of over 70% in size
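AlphaScreen: HP1-beta (50 nM) preformed 30 min with biotin-H3(1-18)K9me3 peptide (50 nM) in PBS pH 7.4, 0.01% Tween-20. Compound added for 30 min at RT, then streptavidin donor/nickel chelate acceptor beads (10 ug/mL) for 30 min.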
JMJD2A Tudor: qHTS Assay for Inhibitors of JMJD2A-Tudor Domain; AlphaScreen JMJD2A-Tudor / H3K4me3 peptide binding; Potency, µM (highest dose often 114 µM), usual class: inhibitors; 390,000 tested, 4.4% active; note: nearly all actives have a fitted effect of over 50% in size
G9a block: qHTS Assay for Inhibitors of Histone Lysine Methyltransferase G9a. 350,000 tested, 8.8% active. G9a H3K9 monomethylation, AlphaScreen, 2 h. AID 504332, 2011. Potency, µM (doses to about 102 µM), hits mostly inhibitors. Histone-lysine N-methyltransferase EHMT2 (Homo sapiens), Q96KQ7; note: nearly all actives have a fitted effect of over 75% in size
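Compounds were preincubated with 20 nM G9a for 15 min, after which biotinylated H3K9 peptide (500 nM) and SAM (20 uM) started a 2 h room-temperature reaction. Monomethylated product was quantified by antibody-based AlphaScreen chemiluminescence.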
Hits are given with their value; n = inactive; u = inconclusive; x = no result given; [ ] = another dose, or the depositor's remark. Calls come from the whole dose curve; as a rule, active = well fitted curve in the direction sought with a large enough effect; inconclusive = small, poorly fitted or top-dose-only effect, or another doubt; inactive = no such curve, though single readings can be large; an effect the other way counts as inactive or inconclusive.

SMILES	PLK1 PBD block	12-LOX inh	BAZ2B block	HP1b chromo inh	JMJD2A Tudor	G9a block
O=C(Nc1ccc(N2CCOCC2)cc1)C1CN(S(=O)(=O)C2CC2)CC12CCCCC2 (configuration not stated)	x	n	x	x	x	x
COc1cccc(C(=O)NCc2nc(-c3cccc(NC(=O)c4ccoc4C)c3)oc2C)c1OC	x	n	x	x	x	x
CCCCc1nnc(NC(=O)c2cccc(S(=O)(=O)N3CCN(C)CC3)c2)s1	n	u	n	n	n	n
Cc1cc(NC(=O)CCCS(=O)(=O)c2nc(-c3cccs3)cc(C(F)(F)F)n2)no1	u	n	n	n	n	50µM
CN(Cc1cccc2cnccc12)C(=O)C(c1ccccc1F)N(C)C (configuration not stated)	x	n	x	x	x	x
COc1cc(-c2nc3n(n2)C(c2ccncc2)C2=C(CCCC2=O)N3)cc(OC)c1OC (configuration not stated)	n	n	n	n	n	n
Cc1nc2ccc(NC(=O)c3ccccc3)cc2s1	21.2µM	n	n	n	n	x
Cc1cccc(N2C(S)=C(C#N)C(=O)NC2c2cccs2)c1 (configuration not stated)	u	u	n	n	n	40µM
Cc1cc(NC(=O)CSc2nnc(-c3cccc(F)c3)n2N)no1	n	n	n	n	n	n[2.33 µM]
Cc1ccc(NC(=O)COC(=O)CCc2nc3ccccc3c(=O)[nH]2)cc1Cl	n	n	n	n	n	35µM
CN(C)C(=O)c1cccc(-c2cnc3c(NC=O)cc(-c4cccc(C(F)(F)F)c4)cn23)c1	n	n	x	x	x	x
NS(=O)(=O)c1cccc(NC(=O)CSc2ncnc3ccccc23)c1	n	n	n	n	n	n
COc1cc(-c2ccc3ncnc(NCc4ccc(C)o4)c3c2)cc(OC)c1OC	x	x	x	x	50.1µM	x
CSc1nnc(-c2ccccc2)c(-c2ccccc2)n1	n	n	n	n	n	n
CN(CC(=O)NC(=O)NCc1ccccc1)Cc1ccc(Cl)cc1	n	n	n	n	n	45µM
O=C(CCc1ccccc1)n1nc(-c2ccccc2)nc1NCc1ccco1	n	u	n	n	n	n
Cc1sc(NC(=O)/C=C/C(=O)O)c(C(N)=O)c1-c1ccc(C(C)(C)C)cc1	27µM	u	n	n	n	u
O=C(CCC(=O)NC1CCN(Cc2ccccc2)CC1)NCc1ccco1	n	n	n	n	n	n
COC(=O)Nc1nnc(COc2cccc(C)c2)s1	n	n	n	n	n[11.4 µM]	n
CCOc1ccc(CN2CCNC(=O)C2CC(=O)N(C)Cc2nonc2C)cc1 (configuration not stated)	n	n	n	n	n	50.1µM
Cc1noc(C)c1CSCC(=O)Nc1cc(S(C)(=O)=O)ccc1Cl	n	n	n	n	n	n[0.501 µM]
Cc1[nH]n(-c2ccccc2)c(=O)c1-c1cccc(Cl)c1	n	n	u	n	n	n[0.0925 µM]
Cc1cccc(C)c1NC(=S)N(CCN1CCCCCC1)Cc1ccco1	n	n	n	n	n	n
CCN(CCCNC(=O)CNC(=O)c1nn(-c2ccc(OC)c(OC)c2)c(=O)c2ccccc12)c1ccccc1	n	n	n	n	u	u
O=C(C1CCCCN1S(=O)(=O)c1ccccc1)N1CCN(Cc2ccccc2)CC1 (configuration not stated)	n	u	n	n	n	u
SMILES	PLK1 PBD block	12-LOX inh	BAZ2B block	HP1b chromo inh	JMJD2A Tudor	G9a block
O=[N+]([O-])/C(C(Cl)=C(Cl)Cl)=C(/Sc1ccccc1)N1CCCCC1	n	u	35µM	n	u	x
Nc1c(Cl)cc(-c2cn(CCC(=O)O)c(-c3ccc(Cl)nc3)n2)cc1Cl	n	n	n	n	n	n[2.33 µM]
COCCCNC(=O)Nc1ccc(Br)cc1Cl	n	u	n	n	n	n[12.7 µM]
COC(=O)c1ccc(N/C(C)=C/C(=O)c2ccc(C)o2)cc1	n	u	n	n	89.1µM	n[12.7 µM]
CC(C)N1CCC(=NNc2ccc(S(=O)(=O)N3CCOCC3)cc2[N+](=O)[O-])CC1	n	n	n	n	u	n
Cc1ccc(NC(=O)c2nc(S(=O)(=O)Cc3ccccc3C)ncc2Cl)cc1C	27µM	n	n	n	13µM	45µM
O=c1oc2cc(OCc3nn[nH]n3)ccc2c2c1CCCC2	n	n	n	n	n	n
CCc1ccc(CNCc2c(C(=O)O)n(Cc3cccc(F)c3)c3cc(OC)ccc23)cc1	x	u	n	n	n	n
Cc1ccc(CNC(=O)CCC[C@@H]2[C@H]3CCCN4CCC[C@@H](CN2Cc2ccccc2)[C@@H]34)o1	x	n	x	x	x	x
Cc1ccc(-c2nc3c(C)cccn3c2Nc2ccccc2C)s1	x	u	16µM	u	45µM	14µM
Cc1ccn2c(Nc3ccc(F)cc3)c(-c3ccccn3)nc2c1	x	n	14µM	n	25µM	n
CCN1C(=O)[C@H]2[C@@H](c3ccc(C)cc3)N3C(=O)N(c4ccc(C)cc4)C(=O)[C@@]3(C)[C@H]2C1=O	n	n	n	n	n	n
CCOC(=O)/C=C1\CN(CCC(C)C)S(=O)(=O)c2ccccc21	n	n	n	n	n	35.5µM
O=C(C[n+]1cc(Br)cc(Br)c1)c1cccc([N+](=O)[O-])c1	n	u	50µM	n	n	n
Cc1cc([N+](=O)[O-])nn1CC(=O)Nc1cccc2nonc12	n	n	u	n	n	56µM
CC1(C)C(c2ccccc2)=[N+]([O-])C2(CCCCC2=O)N1O (configuration not stated)	n	n	n	n	n	7.9µM
COc1cc(-c2c(C(C)=O)c(C)nc3c2C(=O)c2ccccc2-3)cc(OC)c1OC	n	n	n	n	n	n
CNC(=O)NC(=O)COC(=O)c1cc(-c2ccco2)nc2ccccc12	x	16µM	x	x	x	x
CCOC(=O)C1Nc2ccc(C)cc2C2C=CCC12 (configuration not stated)	n	31.6µM	x	n	56.2µM	x
Cc1noc(-c2cccn3c(CNC(=O)c4cccnc4)nnc23)n1	x	n	x	x	x	x
CC1=C(c2ccccc2)[N+](=O)C2(CCCCC2)N1[O-]	n	n	n	n	n	50.1µM
Cc1ccc(/C=N/n2c(COc3ccccc3)n[nH]c2=S)s1	u	u	u	n	56µM	n[0.501 µM]
COc1ccc(C(C[N+](=O)[O-])c2c(-c3ccccc3)cc3ccccn23)cc1OC (configuration not stated)	n	u	u	n	n	10µM
CCNC(=O)c1ccc(CSc2nc3ccccc3s2)cc1	n	x	n	n	n	u
